# Anthrax LT inh: blocks cellular internalization of anthrax lethal toxin | Cells, anthrax lethal toxin internalization, FRET ratio (460/530) | Potency, µM (top dose mostly 40 µM), for the others: at the top dose activity change, negative = inhibition, hits mostly inhibitors | 70,000 compounds, 0.67% hits | AID 912; further: on the % scale 0 is the no-effect control and ±100 the full control effect; nearly all actives have a fitted effect of over 50% in size
# Prx2 Sm inh: inhibitors of Schistosoma mansoni peroxiredoxin 2. 65,000 compounds, 0.07% hits. Potency, µM. S. mansoni Prx2 activity coupled to TGR/GSH (TGR is thioredoxin glutathione reductase), NADPH fluorescence loss, qHTS
#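 Coupled assay in which S. mansoni TGR passes NADPH reducing equivalents via glutathione to Prx2, which reduces H2O2. Compounds were preincubated 15 min at room temperature with 25 nM TGR/50 nM Prx2 mix. Kinetic NADPH fluorescence loss (ex 365/em 450 nm) was monitored.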
# AmpC inh det: blocks E. coli AmpC beta-lactamase in presence of detergent; Potency, µM (titrated, usually from 28.7 µM), for the others: top-dose activity change, negative = inhibition; 71,000 compounds, 0.09% hits; AID 584; purified AmpC, nitrocefin hydrolysis with detergent; active means well fitted curve in the direction sought with a large enough effect; inconclusive means small, poorly fitted or top-dose-only effect; further: on the % scale 0 is the no-effect control and ±100 the full control effect
# Target sequence (P00811 whole entry, looked up): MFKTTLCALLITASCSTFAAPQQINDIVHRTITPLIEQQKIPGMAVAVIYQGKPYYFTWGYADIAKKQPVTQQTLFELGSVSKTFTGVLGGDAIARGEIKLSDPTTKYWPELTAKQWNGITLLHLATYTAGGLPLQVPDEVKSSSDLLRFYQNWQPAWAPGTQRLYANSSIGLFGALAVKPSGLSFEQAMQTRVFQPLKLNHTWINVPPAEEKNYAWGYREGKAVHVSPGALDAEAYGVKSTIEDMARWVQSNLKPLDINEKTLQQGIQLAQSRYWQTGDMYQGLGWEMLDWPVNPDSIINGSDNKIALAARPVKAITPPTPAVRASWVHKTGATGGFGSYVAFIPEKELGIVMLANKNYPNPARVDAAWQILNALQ
#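 E. coli AmpC (5.3 nM) in 20 mM phosphate pH 7.0 with 0.01% Triton X-100, preincubated 15 min RT with compound; nitrocefin (2 uL of 800 uM stock) hydrolysis followed by 480 nm absorbance every 20 s over 4 min.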
# AmpC nodet inh: inhibitors of E. coli AmpC beta-lactamase without detergent. P00811. AmpC nitrocefin hydrolysis, absorbance 480 nm, no detergent. Potency, µM (doses to about 28.7 µM), for inactives: top-dose activity change, negative = inhibition. 71,000 compounds, 1.8% hits; further: % of control where 0% means no effect
#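 Enzyme, pH 7.0 phosphate. Compound titrations were pre-incubated with AmpC for 15 min at room temperature before nitrocefin (stock 800 uM) addition; product formation was recorded at 480 nm every 20 s for 4 min.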
# Numbers without * were called inactive; ? = inconclusive; . = not tested or not shown; [ ] = another dose, or the depositor's remark. Rows were chosen to be rich in hits. Some 2.6% of all compounds tested hit in one or more screens of this group. Unless noted, the call rests on the fitted dose curve. Potency means the concentration at half of the fitted maximal effect.
SMILES,Anthrax LT inh,Prx2 Sm inh,AmpC inh det,AmpC nodet inh
C=CCN1CC[C@]23c4c5ccc(O)c4O[C@@H]2/C(=N/NC(=O)c2ccccc2)CC[C@@]3(O)[C@H]1C5,?,>57,-3%,0%
CCOC(=O)N/N=C1/C[C@@H](O)[C@@H](O)[C@@H]2[C@@H]3C(=O)N(C[C@@H]4CCCO4)C(=O)[C@H]3CC[C@H]12,7%[8 µM],.,.,.
Cc1nnc2ccc(N3CCC(C(N)=O)(N4CCCCC4)CC3)nn12,-6%,>57,12%,4µM*[single pt active]
COc1cccc(OCc2nc3ccccc3[nH]2)c1,-22%,>57,12%,4µM*[single pt active]
C[C@@]12C=CC(=O)C=C1CC[C@H]1[C@H]3CC[C@](O)(C(=O)CO)[C@]3(C)CC(=O)[C@@H]12,2%[3.58 µM],>57,-4%[12.8 µM],16%[12.8 µM]
COc1cccc(-n2c(Cc3cc(=O)[nH]c(=O)[nH]3)nnc2SCC(=O)N2CCC(C)CC2)c1,14%,>57,-1%,8%
N#Cc1cccc(-c2nc(Nc3ccncc3)c3ccccc3n2)c1,10%,>57,1%,8%
Cc1cccc(-n2c(Cc3cc(=O)[nH]c(=O)[nH]3)nnc2SCC(=O)NCC2CCCO2)c1 (stereo not given),2%,>57,14%,4µM*[single pt active]
O=c1c(-c2cccs2)nc2cnc(Oc3cccc(Cl)c3)nc2n1C[C@H]1CCCO1,?,>57,1%,26%
NCCC[C@@H](CC(=O)N[C@@H]1CCCC[C@H]1C(=O)N[C@H](CC(=O)N[C@@H](CCC(=O)O)CC(=O)O)Cc1c[nH]c2ccccc12)NC(=O)C[C@H](Cc1c[nH]c2ccccc12)NC(=O)[C@@H]1CCCC[C@H]1N,?,>57,-4%,161%
Cc1ccc2oc(=O)c3cc(C(=O)NCc4ccco4)sc3c2c1,?,>57,10%,4µM*[single pt active]
O=C(CSc1nc2c(cnn2-c2ccccc2)c(=O)[nH]1)c1ccc(Cl)cc1,2%,>57,-1%,7.9µM*
O=C(NCc1ccccc1)C1CCCN(S(=O)(=O)c2cccnc2)C1 (stereo not given),-6%,>57,-2%,0%
CO[C@@H]1COC(=O)[C@H](CCSC)NC(=O)C/C=C\[C@@H](C)COC(=O)[C@@H]2CCCN2C(=O)C/C=C\[C@H]1C,-5%[8 µM],.,.,.
O=C(c1ccco1)N1CCN(C(=O)c2cc3c(s2)-c2ccccc2OC3)CC1,-19%,>57,11%,136%
Cc1ccc(S(=O)(=O)/C=C\C#N)cc1,?,>57,1%,-3%
CCN(CC)c1ccc(NC(=O)c2ccc(Br)o2)cc1,13µM*,.,-4%,-6%
O=C(NCCc1ccccc1)C1CCCN(S(=O)(=O)c2cccs2)C1 (stereo not given),-5%,>57,12%,4µM*[single pt active]
COc1ccccc1OCCn1cc(C(=O)c2ccco2)c2ccccc21,10µM*,>57,6%,6%
C[C@@H]1Cc2cc3c(cc2C(c2ccc(N)cc2)=NN1)OCO3,?,>57,-3%,-8%
CCC(=O)Oc1ccc2c(C)cc(=O)oc2c1C,?,?,3%,-5%
CCOc1ccccc1NC(=O)CCC(=O)Nc1ccc2nc(N3CCN(C)CC3)cc(C)c2c1,13µM*,>57,0%,100%
CCOC(=O)C1CCCN(C(=O)c2ccc(CS(=O)(=O)c3ccc(C)cc3)o2)C1 (stereo not given),-8%,>57,11%,2.5µM*[single pt active]
Cc1ccc(C(=O)Nc2ccc(N3CCOCC3)cc2)cc1,-3%,.,-1%,1%
O=C1C[C@H]2OCC=C3CN4CC[C@@]5(C(=O)O)[C@H](N1)[C@H]2[C@H]3C[C@H]45,1%[8 µM],>57,1%[5.75 µM],6%[5.75 µM]
CN1CCN(c2ccc(N)c(N3CCN(C)CC3)c2)CC1,13µM*,>57,11%,10%
COc1cccc(-c2ccc3ncnc(NCc4cccs4)c3c2)c1,13µM*,>57,10µM*,6.3µM*

# Assay outcomes: PubChem BioAssay, National Center for Advancing Translational Sciences (NCATS)
